Compound activity as filed in PubChem.
CBFb-RUNX1 inh: blocks binding between human CBF-beta and RUNX1; AlphaScreen CBFb-His/RUNX1-biotin binding, biochemical; Potency, µM (top dose mostly 59.8 µM), for inactives: at the top dose activity, negative = inhibition, most hits filed as inhibitors; 230,000 tested, under 10 active; further: % of control where 0% means no effect
Target sequence (Q01196 whole entry, looked up): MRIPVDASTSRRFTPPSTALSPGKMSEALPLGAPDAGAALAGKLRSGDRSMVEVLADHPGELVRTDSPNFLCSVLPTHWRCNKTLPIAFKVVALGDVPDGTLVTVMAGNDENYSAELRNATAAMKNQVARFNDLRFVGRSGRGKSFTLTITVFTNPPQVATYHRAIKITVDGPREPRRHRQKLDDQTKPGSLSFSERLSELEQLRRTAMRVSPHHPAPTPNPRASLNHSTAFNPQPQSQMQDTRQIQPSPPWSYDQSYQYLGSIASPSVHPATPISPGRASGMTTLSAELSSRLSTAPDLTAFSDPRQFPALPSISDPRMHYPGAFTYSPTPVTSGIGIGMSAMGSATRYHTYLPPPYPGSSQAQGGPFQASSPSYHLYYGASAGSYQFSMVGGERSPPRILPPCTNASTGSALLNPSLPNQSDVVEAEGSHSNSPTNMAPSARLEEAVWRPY
Target sequence (Q13951 whole entry, looked up): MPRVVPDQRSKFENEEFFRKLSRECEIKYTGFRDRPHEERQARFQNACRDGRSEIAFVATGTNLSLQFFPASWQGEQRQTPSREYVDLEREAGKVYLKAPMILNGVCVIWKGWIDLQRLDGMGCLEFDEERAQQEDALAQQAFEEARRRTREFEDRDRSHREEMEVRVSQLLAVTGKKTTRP
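AlphaScreen proximity signal reports loss of binding between His-tagged CBF-beta and biotin-labelled RUNX1, each at 30 nM. Proteins are pre-associated for 20 minutes, compounds added for 15 minutes, then beads for 90 minutes, all at ambient temperature.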
MBNL1-CUG inh: MBNL1-poly(CUG) RNA binding inhibition; Q9NR56; TR-FRET MBNL1-His/biotin-(CUG)12 binding, 665/545 ratio; Potency, µM (top dose mostly 57.5 µM), without a hit: at the highest dose activity change, negative = inhibition, most hits filed as inhibitors; actives 0.036% (n = 280,000); active means well fitted inhibition curve with a large enough effect in the signal ratio, with a control signal flat, not every such curve was filed as active; inconclusive means small, poorly fitted or top-dose-only effect, or effect the other way, or a change in a side signal; inactive means no such curve, though single readings can be large or run the other way; the % refers to the signal ratio; further: potency means the concentration at half of the fitted maximal effect; on the % scale 0 is the no-effect control and ±100 the full control effect
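Ratiometric TR-FRET (665 over 545 nm, excitation 340 nm) tracks disruption of MBNL1-His/biotin-(CUG)12 complex after 60 min at room temperature, with compounds at 92 nM to 58 uM final.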
DRD3 antagonist: blocks the human D3 dopamine receptor | P35462 | AID 652054 | actives 2.5% (n = 360,000) | D3R cells, DiscoveRx beta-arrestin luminescence, antagonist mode; stronger effect = lower value | max response, negative = inhibition, %; in the data active means max response below about -50%; inconclusive means no clear call, values can overlap the other calls; further: on the % scale 0 is the no-effect control and ±100 the full control effect
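Cells plated overnight at 1500 cells/well, then exposed to library compounds with dopamine controls for 90 minutes at 37 degrees C. DiscoveRx reagent added for 30–60 minutes at room temperature; luminescence read, quantitative HTS format.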
PTHR1 agonist: agonists of human PTHR1 parathyroid hormone receptor. Q03431. HEK293 GP2 PTHR1 cells, GloSensor cAMP luminescence, 1 h. Potency, µM (titrated, usually from 115 µM), for the others: at the top dose activation, actives largely listed as activators. actives 0.075% (n = 410,000); further: potency means the concentration at half of the fitted maximal effect; nearly all actives have a fitted effect of over 55% in size
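HEK-293-derived GP2 cells expressing PTHR1 and a GloSensor cAMP reporter, 3,000/well, plated overnight, given luciferin plus IBMX (each 0.5 mM as added) for 1 h at 37 °C, then compound for 1 h at 37 °C. Luminescence was read after 15 min at room temperature.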
Integrin act MD: integrin-mediated muscular dystrophy alleviation activation. actives 0.064% (n = 350,000). alpha7betagal myoblasts, beta-gal FDG fluorescence, 48 h. Potency, µM (top dose mostly 38.3 µM), without a hit: top-dose activation, most hits filed as activators;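 further: potency means the concentration at half of the fitted maximal effect; 100% = response of the positive control SU9516; nearly all actives have a fitted effect of over 60% in size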
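Alpha7betagal+/- myoblasts (passage 13) were plated 16-24 hr, then exposed to compounds (1:260 dilution of DMSO stock) for 48 hours at 37C. After MPER lysis, β-galactosidase reporter activity was read as FDG fluorescence (ex 480/em 540) after 30 minutes.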
DRD3 agonist: activates the human D3 dopamine receptor. P35462. D3R DiscoveRx beta-arrestin cells, luminescence, 90 min. max activation, %. actives 0.58% (n = 410,000). AID 652048; in the data active means max activation above about 30%; further: 0% is about no effect
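Cells at 1500/well, incubated overnight, then treated with pinned compounds (dopamine as control) for 90 min at 37 degrees C. DiscoveRx reagent added for 30 - 60 minutes at room temperature; luminescence read.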
* hit, by the source's call; i = inactive; ? = inconclusive; / = no result given; [ ] = another dose, or the depositor's remark. Most compounds without a hit are left out; they make up all but 2.8% or so of the library. Unless noted, the call rests on the fitted dose curve; in most records, active means well fitted curve in the direction sought with a large enough effect; inconclusive means small, poorly fitted or top-dose-only effect, or another doubt; inactive means no such curve, though single readings can be large; an effect the other way counts as inactive or inconclusive.

SMILES	CBFb-RUNX1 inh	MBNL1-CUG inh	DRD3 antagonist	PTHR1 agonist	Integrin act MD	DRD3 agonist
Cc1cc2nc3ccc(=[N+](C)C)cc-3sc2cc1N	?	?	-54*	-54%	-67%	-16
Cc1ccccc1C(=O)N/N=C/c1cccc2ccccc12	/	8%	-4	?	-29%	-1
COc1cccc(OC)c1OCCCN1CCC(Cc2ccccc2)CC1	/	-1%	-95*	-24%	-50%	-20
COC(=O)C1=C(C)NC(=O)C1(NC(=O)c1ccc(Cl)cc1)C(F)(F)F (stereo not drawn)	/	/	/	i	/	2
OCCC1CN(Cc2cc3c(cc2Cl)OCO3)CCN1Cc1ccccc1 (stereo not drawn)	1%	11%	-53*	i	-14%	-24
CNCCOc1ccccc1OC(C)C	-1%	1%	-79*	-22%	-17%	-17
CCN(CC)C(=O)c1ccc2nc3ccccc3nc2c1	-3%	?	-63*	i	-13%	-2
CCc1ccc(NS(=O)(=O)c2ccc(OC)c3ncccc23)cc1	/	0%	6	-33%	-7%	5
N#Cc1cc2c(nc1SCc1ccc(Cl)cc1)CCCC2	0%	?	-64*	-17%[57.5 µM]	6%	1
Cc1ccc(C)c(S(=O)(=O)Nc2ccc(O)c3ccccc23)c1	/	?	?	-10%	-43%	-11
COc1ccc(Nc2ncnc3ccc(C)cc23)cc1	/	2%	26	-6%	3.5µM*	1
CC(=O)NC1C(O)O[C@H](C(=O)O)[C@@H](O)[C@@H]1O (stereo partly drawn)	6%	/	/	/	/	/
N#Cc1ccc(-c2ccco2)nc1SCc1ccccc1	?	8%	3	-23%	-7%	-3
COC(=O)c1ccc(NS(=O)(=O)c2cc(-c3cc(C)no3)ccc2OC)cc1	/	-1%	-52*	-12%	-2%	1
COC(=O)c1c(NC(=O)/C=C/c2ccc(OC)c(OC)c2)sc2c1CCC2	/	/	/	i	/	2
CCCCCCc1cc2cc(C(=O)NCc3ccccc3)c(=N)oc2cc1O	1%	6%	3	-12%[57.5 µM]	-5%	14
CC(C)(C)c1ccc(OCCN2CCCC2)cc1	1%	-1%	-94*	i	-21%	-20
COc1ccc(C(=O)c2sc3nc(C)cc(-c4cccs4)c3c2N)cc1OC	?	49%	11	i	-34%	52*
CN(C)c1ccc(NC(=O)CN2CCC(C(=O)c3ccc(F)cc3)CC2)cc1	-14%	4%	-82*	i	13%[7.66 µM]	-27
Nc1cc(N)c(OCC(F)(F)F)cc1OCC(F)(F)F	-25%	?	-56*	-1%[57.5 µM]	-26%	6
O=C1CCC(C(=O)OCC(=O)c2ccccc2)N1 (stereo not drawn)	6%	4%	11	i	0%	6
COc1ccc(C(=O)N2CCCC(N3CCN(c4ccccc4OC)CC3)C2)c(OC)n1 (stereo not drawn)	/	-8%	-19	i	-19%	-6
O=C1C(=Cc2ccccn2)CCc2ccccc21	/	/	-67*	-36%	-26%	-15
O=C(CCN1CCN(c2ccccc2)CC1)Nc1ccc(OCc2ccccc2)cc1	-1%	4%	-9	i	-10%	35*
CC(=O)Nc1ccc(S(=O)(=O)NCC(=O)OCC(=O)N2CCN(c3ccccc3)CC2)cc1	-6%	-3%	-3	15%	10%	-1
SMILES	CBFb-RUNX1 inh	MBNL1-CUG inh	DRD3 antagonist	PTHR1 agonist	Integrin act MD	DRD3 agonist
CN(CCOc1ccccc1)S(=O)(=O)c1ccc2oc3ccccc3c2c1	11%	-6%	18	-18%	-33%	2
Cc1ccc(NC(=O)CSc2ccc3nnc(CCNC(=O)c4ccccc4)n3n2)c(C)c1	5%	2%	-8	i	-3%	-18
Cn1cc(CN2CCCC(CO)(Cc3ccccc3)C2)c2ccccc21 (stereo not drawn)	-4%	-20%	-50*	i	-13%	-8
CC1Cc2ccccc2N1C(=O)Cn1cnc2ccccc21 (stereo not drawn)	6%	-2%	3	-23%	-4%	5
Cc1cc(Sc2nc(N)ncc2[N+](=O)[O-])ncn1	8%	?	-60*	-35%	-68%	-7
N#Cc1c(NC(=O)c2ccc([N+](=O)[O-])o2)sc2c1CCC2	/	?	-63*	-93%	-52%	-33
CN(C)NC(=S)Nc1cccc(C(F)(F)F)c1	8%	/	6	i	-6%	-7
Cc1ccc(Cl)cc1NC(=S)N/N=C/c1cccc2ccccc12	-10%	/	-53*	i	0%	-20
CCOc1ccc(OCC(=O)NCCS(=O)(=O)N2CCN(c3ccccc3)CC2)cc1	/	/	-11	i	-2%	-6
CC(C)(C)NC(=O)CN1CCC(O)(c2ccc3c(c2)OCO3)CC1	1%	-3%	-3	i	-2%	-1
COC(=O)/C(=N\Nc1ccc(Cl)cc1)Sc1nnc(-c2ccc(OC)cc2)n1C	13%	-1%	-7	6%	-24%	-25
Cc1ccc(S(=O)(=O)CCNC(=O)Cc2ccccc2)cc1	3%	-1%	9	-19%	-4%	0
CCN(CC(=O)Nc1cccc(C(C)=O)c1)S(=O)(=O)c1ccc(C)cc1	10%	-7%	10	-1%	2%	-5
COc1cc(C#CC#CCN2CCCCC2)ccc1O	-6%	-24%	-116*	i	0%	-21
CC1C(=O)CC(c2ccccc2)N(C)C1c1ccccc1 (stereo not drawn)	8%	-9%	-79*	-6%	2%	-23
COc1ccc(CCN(C)CC(O)COC(c2ccc(F)cc2)c2ccc(F)cc2)cc1OC (stereo not drawn)	/	-2%	-61*	i	-54%	-20
N#Cc1nc(-c2cccs2)oc1N1CCN(Cc2ccccc2)CC1	-24%	23%	-75*	-2%[57.5 µM]	-23%	-43
COC(=O)Cc1ccc(OC2(C)CCN(Cc3ccccc3OC(F)F)C2)cc1 (stereo not drawn)	/	/	-59*	i	/	-8
C[C@]12C=CC(=O)N[C@@H]1CC[C@@H]1[C@@H]2CC[C@]2(C)[C@@H](C(=O)Nc3cc(C(F)(F)F)ccc3C(F)(F)F)CC[C@@H]12	/	/	/	/	/	-17
